In PubChem BioAssay (NCATS):
Records with an inconclusive call do not appear. Where a call stands in place of a potency, no number is given. Active and inactive are the calls of the source. Calls come from the whole dose curve; as a rule, active = well fitted inhibition curve with a large enough effect; inconclusive = small, poorly fitted or top-dose-only effect; inactive = flat fitted curve, though single readings scatter.

system: Zika virus NS2B-NS3 protease; test: Primary screen GU AMC qHTS for Zika virus inhibitors (AID 1347154); conditions: Zika NS2B-NS3 unlinked protease, AMC fluorogenic substrate; series mostly up to 54.1 µM; note: nearly all actives have a fitted effect of over 70% in size
Outline: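 Unlinked Zika NS2B hydrophilic domain–NS3 protease complex at 25 nM in 10 mM Tris-HCl pH 8.0, 0.01% Tween 20, with an AMC peptide substrate. Fluorescence change (340/450 nm) over 15 min at room temperature, normalized to controls, fitted to 4-parameter Hill.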

With `CN(C)CCCOC1(Cc2ccccc2)CCCCCC1` as the compound, how does the Potency read?
The Potency was “inactive”.

Which Potency does the source give for `O=C(CCCl)NCc1ccccc1` here?
Its Potency is “inactive”.

With `CCCC(=O)Nc1ccc(O)c(C(C)=O)c1` as the compound, how does the Potency read?
The Potency was “inactive”.

For `Brc1ccccc1-c1ccccc1`, which Potency is on record?
Its Potency is “inactive”.

With `CC(=O)N(CC(=O)N(C)C)c1ccccc1` as the compound, how does the Potency read?
Its Potency is “inactive”.

`O=C(O)C1CCC1` was tested. Which Potency did it give?
The Potency was “inactive”.

How did the Potency turn out when `Cc1sccc1Br` was run?
Its Potency is “inactive”.

Which Potency does the source give for `CCC(=O)Oc1ccc2c(c1)CC[C@@H]1[C@@H]2CC[C@@]2(C)[C@H]1C[C@@H](OC(=O)CC)[C@@H]2OC(=O)CC` here?
The Potency was “inactive”.

With `CCCC(=O)O[C@]1(C(=O)CC)CC[C@H]2[C@@H]3CCC4=CC(=O)CC[C@]4(C)[C@H]3[C@@H](O)C[C@@]21C` as the compound, how does the Potency read?
The Potency was “inactive”.

With `C[C@@H](C1=C(CCN(C)C)Cc2ccccc21)c1ccccn1` as the compound, how does the Potency read?
The Potency was “inactive”.

Which Potency does the source give for `O=C(C1CCCCC1)N1CC(=O)N2CCCc3ccccc3C2C1` (configuration not stated) here?
Its Potency is “inactive”.

How did the Potency turn out when `CC(C)C(=O)OCc1cccc(OC(=O)[C@@H]2N3C(=O)[C@@H](NC(=O)Cc4ccccc4)[C@H]3SC2(C)C)c1` was run?
The Potency was “inactive”.

`Nc1ccc([N+](=O)[O-])c(C(F)(F)F)c1` was tested. Which Potency did it give?
The Potency was “inactive”.

For `C[N+](C)(CCOc1ccccc1)Cc1cccs1`, which Potency is on record?
The Potency was “inactive”.

How did the Potency turn out when `COc1cc2c(cc1OC)CN(C(=O)[C@H](C)N[C@@H](CCc1ccccc1)C(=O)O)[C@H](C(=O)O)C2` was run?
Its Potency is “inactive”.

Which Potency does the source give for `Cc1ccc(-c2ccccc2C#N)cc1` here?
The Potency was “inactive”.

For `CC(C)C(=O)Nc1cccc(C2CN3CCSC3=N2)c1` (configuration not stated), which Potency is on record?
The Potency was “inactive”.

Which Potency does the source give for `Fc1ccc(C(c2ccc(F)cc2)N2CCNCC2)cc1` here?
Its Potency is “inactive”.

How did the Potency turn out when `CC[C@@H]([C@H](C)O)n1ncn(-c2ccc(N3CCN(c4ccc(OC[C@@H]5CO[C@@](Cn6cncn6)(c6ccc(F)cc6F)C5)cc4)CC3)cc2)c1=O` was run?
Its Potency is “inactive”.

`CN1N=C(C(N)=O)CCC1=O` was tested. Which Potency did it give?
Its Potency is “inactive”.

For `CC(=O)O[C@@H]1CC2C3CCc4cc(OC(=O)c5ccccc5)ccc4C3CCC2(C)[C@H]1OC(C)=O` (some centres not stated), which Potency is on record?
The Potency was “inactive”.

For `Cc1c(F)cc2c(=O)c(C(=O)O)cn3c2c1CCC3C` (configuration not stated), which Potency is on record?
Its Potency is “inactive”.

How did the Potency turn out when `CCCCCOc1ccccc1/C(=C\SC)n1ccnc1` was run?
Its Potency is “inactive”.

`COCCOCC(OC)OC` was tested. Which Potency did it give?
Its Potency is “inactive”.

`CCN(CC)C(=O)C1CN2CCc3cc(OC)c(OC)cc3C2CC1OC(C)=O` (configuration not stated) was tested. Which Potency did it give?
The Potency was “inactive”.

`CN1Cc2cc(C(=O)N3CCC(C4CCNCC4)CC3)ccc2NC(CC(=O)O)C1=O` (configuration not stated) was tested. Which Potency did it give?
The Potency was “inactive”.

Which Potency does the source give for `CCCC(CCC)(C(=O)OCC)C(=O)OCC` here?
Its Potency is “inactive”.

For `CCCCCC(=O)O[C@]1(C(C)=O)CC[C@H]2[C@@H]3CCC4=CC(=O)CC[C@]4(C)[C@H]3CC[C@@]21C`, which Potency is on record?
The Potency was “inactive”.

With `CCOc1ncc(F)c(=O)[nH]1` as the compound, how does the Potency read?
Its Potency is “inactive”.

Which Potency does the source give for `Nc1nnnn1-c1ccccc1` here?
Its Potency is “inactive”.

How did the Potency turn out when `CCN(CC)CC(=O)Oc1ccc(NC(C)=O)cc1` was run?
The Potency was “inactive”.

With `C=CCNc1nc(NCC=C)nc(N2CCN(C(c3ccc(F)cc3)c3ccc(F)cc3)CC2)n1` as the compound, how does the Potency read?
Its Potency is “inactive”.

`O=C(OCCN1CCOCC1)c1cccnc1Nc1cccc(C(F)(F)F)c1` was tested. Which Potency did it give?
The Potency was “inactive”.

Which Potency does the source give for `CN1CC[C@H](c2c(O)cc(O)c3c(=O)cc(-c4ccccc4Cl)oc23)[C@H](O)C1` here?
Its Potency is “inactive”.

Which Potency does the source give for `CCOC(=O)OCC/C(SC(=O)OCC)=C(\C)N(C=O)Cc1cnc(C)nc1N` here?
The Potency was “inactive”.

`Cn1cc(S(C)=O)c(=O)c2ccc(F)cc21` (configuration not stated) was tested. Which Potency did it give?
Its Potency is “inactive”.

Which Potency does the source give for `CC(=O)Nc1ccc(S(=O)(=O)Nc2cc(C)on2)cc1` here?
The Potency was “inactive”.
